Compound activity from PubChem BioAssay.
TDP1 cell noCPT – qHTS for Inhibitors of human tyrosyl-DNA phosphodiesterase 1 (TDP1): qHTS in cells in absence of CPT. DT40 Tdp1-/- hTDP1 cells, no CPT, ATP luminescence, 48 h. Potency, µM (titrated, usually from 46.2 µM), inactives show at the top dose activity change, negative = growth inhibition, actives largely listed as inhibitors. 15% of 420,000 active. AID 686978, 2013; further: potency means the concentration at half of the fitted maximal effect; nearly all actives have a fitted effect of over 55% in size
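Growth kinetics read by CellTiter-Glo luminescence after ≥48 hr at 37 °C. Cells: DT40 Tdp1-/- stably carrying human TDP1, 400 per well, compound exposure in the absence of CPT (DMSO vehicle).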
VP16 counter – VP16 counterscreen qHTS for inhibitors of ROR gamma transcriptional activity; Drosophila S2 Gal4-VP16 UAS-luciferase, luminescence, 20 h; Potency, µM (titrated, usually from 53.6 µM), without a hit: top-dose activity, negative = inhibition, actives largely listed as inhibitors; 3.5% of 310,000 active;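 further: Gal4-VP16 expression switched on by copper sulfate through the metallothionein promoter; potency means the concentration at half of the fitted maximal effect; nearly all actives have a fitted effect of over 50% in size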
RORg inh – qHTS for inhibitors of ROR gamma transcriptional activity. Drosophila S2 Gal4-RORgamma UAS-luciferase reporter, 20 h. Potency, µM (doses to about 53.6 µM), for inactives: at the highest dose activity change, negative = inhibition, usual class: inhibitors. 5.4% of 310,000 active. AID 2551, 2010; further: potency means the concentration at half of the fitted maximal effect; nearly all actives have a fitted effect of over 60% in size
Target sequence (P51450 whole entry, looked up, the tested form may be a part): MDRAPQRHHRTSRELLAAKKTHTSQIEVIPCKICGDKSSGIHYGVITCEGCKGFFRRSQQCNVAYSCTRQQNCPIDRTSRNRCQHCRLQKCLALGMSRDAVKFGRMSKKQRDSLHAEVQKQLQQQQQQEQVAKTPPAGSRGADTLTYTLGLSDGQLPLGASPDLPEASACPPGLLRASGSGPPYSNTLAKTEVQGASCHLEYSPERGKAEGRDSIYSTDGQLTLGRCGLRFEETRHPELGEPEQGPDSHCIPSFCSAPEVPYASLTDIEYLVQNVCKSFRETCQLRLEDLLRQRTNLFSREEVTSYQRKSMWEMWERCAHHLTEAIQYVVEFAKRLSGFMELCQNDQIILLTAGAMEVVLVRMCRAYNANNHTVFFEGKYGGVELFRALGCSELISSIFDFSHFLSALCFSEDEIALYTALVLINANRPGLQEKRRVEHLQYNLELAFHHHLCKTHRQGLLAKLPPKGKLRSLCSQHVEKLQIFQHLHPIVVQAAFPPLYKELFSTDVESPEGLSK
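Luminescence from a UAS-regulated Photinus luciferase reporter in stably transfected Drosophila Schneider cells is measured; decreased signal marks ROR gamma inhibition. Fusion expression is induced by 700 uM copper sulfate for 20 hr.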
LDHA block – qHTS assay for inhibitors of human lactate dehydrogenase; activity change, % (values are at about 110 or 230 µM); purified LDHA, NADH/diaphorase-resazurin fluorescence; stronger effect = lower value; L-lactate dehydrogenase A chain (Homo sapiens), P00338; 0.15% of 480,000 active; in the data active means activity change below about -30%; inconclusive means mostly about -25% to -30%;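 further: plate controls were DMSO wells for no effect and wells without enzyme for full effect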
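Enzyme activity of human lactate dehydrogenase 5 (2 nM; 0.06 mM NADH, 0.2 mM pyruvate, 5 min, RT) is measured via a resazurin/diaphorase fluorescence readout of residual NADH.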
TDP1 cell CPT – qHTS for Inhibitors of human tyrosyl-DNA phosphodiesterase 1 (TDP1): qHTS in cells in presence of CPT. Potency, µM (doses to about 46.2 µM), for inactives: at the top dose activity change, negative = growth inhibition, actives largely listed as inhibitors. AID 686979, 2013. 12% of 420,000 active. chicken DT40 Tdp1-/-;hTDP1 cells + 20 nM CPT, ATP luminescence, 48 h; further: potency means the concentration at half of the fitted maximal effect; nearly all actives have a fitted effect of over 55% in size
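Cell growth measured by CellTiter-Glo luminescence after a minimum 48 h, 37 C compound exposure with 20 nM CPT in Tdp1-knockout DT40 cells stably expressing hTDP1, seeded 400/well; qHTS titration format.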
IL1B secr inh – qHTS for Inhibitors of Inflammasome Signaling: IL-1-beta AlphaLISA Primary Screen. THP-1 LPS/ATP IL-1B secretion, AlphaLISA, 16 h; stronger effect = lower value. AID 743279, 2014. 4.7% of 360,000 active. activity change, % at 57.5 µM; in the data active means activity change below about -50%; inconclusive means mostly about -30% to -49%
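THP-1 cells pretreated 1 hr with compounds (up to 57.5 uM final), then stimulated with LPS (250 ng/mL final) plus ATP (1.25 mM final); secreted IL-1B measured by AlphaLISA after 16 hr, decreased signal indicating inhibition.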
Starred values were filed as active, the others as inactive; ? = inconclusive; . = not tested or not shown; ! = repeats disagree; [ ] = dose if it differs, or a comment. Shown are actives, neighbours in structure and some others; about 18% of the full set was active somewhere. Unless noted, the call rests on the fitted dose curve; in most records, active means well fitted curve in the direction sought with a large enough effect; inconclusive means small, poorly fitted or top-dose-only effect, or another doubt; inactive means no such curve, though single readings can be large; an effect the other way counts as inactive or inconclusive. Unless noted, on the % scale 0 is the no-effect control and ±100 the full control effect.

SMILES	TDP1 cell noCPT	VP16 counter	RORg inh	LDHA block	TDP1 cell CPT	IL1B secr inh
CCOc1cc2c(cc1OCC)-n1cccc1C(c1cccc(F)c1)NC2 (stereo unspecified)	?	-3.4%	12.6%	-1.6	20.6µM*	?
C[C@]12CCC(=O)C=C1CC[C@@H]1[C@@H]2CC[C@]2(C)C(=O)CC[C@@H]12	18.4µM*!	-12.5%	?	-4.9	?	5.2
Cc1cc(-c2nc3ccccc3s2)ccc1NC(=O)c1cc(Cl)ccc1Cl	?	.	.	-3.5	?	.
C=C[C@@H]1CN2CC[C@H]1C[C@H]2[C@H](O)c1ccnc2ccccc12	.	-9.0%	3.1%[10 µM]	.	.	.
N#C/C(=C\c1ccccc1)C(=O)Nc1ccc(Br)cc1C(=O)c1ccccc1	.	.	.	-2.5	.	.
c1cnc(N2CCC3(CCNCC3)CC2)nc1	23.1µM*	-4.2%	-17.9%	.	?	.
ClC(Cl)(Cl)Cl	-5.9%	1.4%	-1.2%	.	-1.5%	.
CCCCC/C=C\C/C=C\C/C=C\C/C=C\CCCC(=O)O	23.7µM*!	?	?	.	29.9µM*!	.
C[C@H]1COC(=O)[C@@H](Cc2ccc(F)cc2)CC/C=C/C[C@H](CC(=O)N(CCO)Cc2ccccc2)C(=O)N1	16.4µM*	.	.	-2.5	16.4µM*	-28.4
C[C@@H](N)C(=O)c1ccccc1	-19.7%[92.5 µM]	.	.	.	-26.7%[92.5 µM]	.
O=C(CNC(=O)c1ccccc1Cl)Nc1ccc(Br)cc1C(=O)c1ccccc1	18.4µM*	-15.5%	?	-3.2	18.4µM*	0.6
[S]=[Sb](=[S])[S][Sb](=[S])=[S]	-0.4%	.	.	.	5.0%	.
CCCCC[C@@H](/C=C/C=C\CCCCCCCC(=O)O)OO	2.4%[0.628 µM]	-15.5%	-5.1%	.	6.8%[0.628 µM]	.
COCCOC(=O)c1c(N)n(Cc2ccccc2)c2nc3ccccc3nc12	?	9.2%	16.1%	5.8	?	-17.4
O=C(NCC1=C(c2cccc3ccccc23)C[C@@H]2CC[C@H]1N2Cc1ccco1)c1cccs1	14.6µM*	.	.	0.2	?	-1.6
O=[N+]([O-])c1ccc2c3c(cccc13)CC2	.	-3.8%	3.5%	.	.	.
CN1C[C@H](CO)C=C2c3cccc4[nH]cc(c34)C[C@H]21	?	-1.7%	7.3%	10.7	3.66µM*	-10.6
Cc1cccc(Cc2cnc[nH]2)c1C	-2.5%	.	.	.	6.6%	.
C[C@]12CCC3C(CC[C@H]4C[C@@H](O)[C@H](O)C[C@]34C)C1CC[C@@H]2O (stereo partly specified)	-11.2%	.	.	-6.9	-15.7%	17.0
NC(=O)c1ccsc1NC(=O)COC(=O)Cc1ccccc1	?	.	.	-6.3	-5.6%	18.6
CCN(CC)c1ccc(N=Cc2c(O)n(-c3ccccc3C)c(=O)[nH]c2=O)cc1	?	2.7%	6.3%	10.7	23.1µM*	-7.3
CCCCC1(CCCC)C(=O)NC(=Nc2cccc(C)c2)NC1=O	18.4µM*	-8.5%	-2.9%	-8.0	16.4µM*	-56.1*
COc1ccc2c3c1OC1C(O)C=CC4C(C2)[N+](C)(C)CCC341 (stereo unspecified)	-15.8%	2.7%	-29.5%	-72.2*	-0.2%	8.0
CCCCCn1c(=O)c(C(=O)Nc2ncccc2C)c(O)c2ccccc21	?	8.91µM*	8.91µM*	-1.0	?	4.4
CN1C[C@@H](CO)C=C2c3cccc4[nH]cc(c34)CC21 (stereo partly specified)	-24.0%	4.1%	-1.0%	.	10.2%	.
SMILES	TDP1 cell noCPT	VP16 counter	RORg inh	LDHA block	TDP1 cell CPT	IL1B secr inh
O=C1NCN(c2ccccc2)C12CCN(CCCOc1ccc(F)cc1)CC2	23.1µM*	-2.3%	-0.5%	.	?	.
O=C(NCC1=C(c2cccc3ccccc23)C[C@@H]2CC[C@H]1N2Cc1ccco1)c1cccnc1	?	.	.	0.6	?	-4.6
CCN1CCC(O)(c2ccccc2)C(C(=O)c2ccccc2)C1 (stereo unspecified)	4.11µM*	.	.	-3.4	2.59µM*	-14.9
C=C[C@H]1CN2CC[C@@H]1C[C@H]2[C@@H](O)c1ccnc2ccccc12	.	5.4%[17 µM]	0.3%[16.9 µM]	.	.	.
O=C(O)CCC(=O)OC[C@@H](NC(=O)C(Cl)Cl)C(O)c1ccc([N+](=O)[O-])cc1 (stereo partly specified)	?	-10.2%	-8.4%	.	?	.
COc1cccc2c1C(=O)c1c(O)c3c(c(O)c1C2=O)C[C@@](O)(C(=O)CO)C[C@@H]3O[C@H]1C[C@H](N)[C@H](OC2CCCCO2)[C@H](C)O1 (stereo partly specified)	?	-3.6%	?	11.9	0.282µM*	.
CN(C)c1ccc([P+](=O)c2ccc(N(C)C)cc2)cc1	20.6µM*	4.1%	44.7%	-3.0	?	-21.0
Cc1cc(=O)oc2c1c(C)nn2-c1nn[nH]n1	?	-4.8%	-19.8%	1.1	20.6µM*	23.0
CCCCC(=O)OCC(=O)C1(O)Cc2c(O)c3c(c(O)c2C(OC2CC(NC(=O)C(F)(F)F)C(O)C(C)O2)C1)C(=O)c1c(OC)cccc1C3=O (stereo unspecified)	2.06µM*	.	.	6.1	1.16µM*	?
Cc1cc(N(C)C)ccc1N=Nc1ccc(N)cc1	13µM*	.	.	10.9	?	-26.0
O=C(Nc1cccc(Br)c1)c1c(O)c2c(n(Cc3ccccc3)c1=O)CCCC2	-4.6%	-1.4%	17.2%	0.0	3.8%	12.3
Cc1ncoc1C(=O)NCC1=C(c2ccc(S(C)(=O)=O)cc2)C[C@@H]2CC[C@H]1N2Cc1ccco1	3.8%	.	.	-10.9	2.5%	-6.8
Cc1ccc(C(=O)Nc2cnn(-c3ccc(C(=O)N(C)Cc4n[nH]c5c4CCCC5)cc3)c2)c(C)c1	?	.	.	.	14.5%[9.04 µM]	.
COc1ccc(Oc2c(C)oc3cc(OCC(=O)N4CCN(CCO)CC4)ccc3c2=O)cc1	.	.	.	-1.5	.	.
COc1ccc(/C=C/C(=O)N2CC3C[C@@H](C2)Cn2c3cccc2=O)cc1OC	-3.8%[9.04 µM]	3.0%	-21.3%	.	17.4%[9.04 µM]	.
Cc1c(C(=O)NCc2cccc(C(F)(F)F)c2)sc(=O)n1Cc1ccc(C(=O)N(C)C)cc1	14.6µM*	.	.	-9.1	?	-15.9
CCCCC/C=C\C/C=C\C/C=C\C/C=C\CCCC(=O)NCCCl	.	-21.0%	-42.0%	.	.	.
Oc1ccc2c3c1O[C@H]1[C@H](O)CC[C@@]4(O)[C@@H](C2)N(CC2CC2)CC[C@]314	.	-3.7%	19.5%	.	.	.
